# HT1080-NT tox: kills 2HG-producing HT-1080-NT fibrosarcoma cells; Potency, µM (highest dose often 46.1 µM), for inactives: at the highest dose activity, negative = less viability, most hits filed as cytotoxic; HT-1080-NT fibrosarcoma viability, CellTiter-Glo ATP luminescence, 48 h; 1.6% of 360,000 active;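 also: NT is the 2HG producing partner of a matched IDH1 knockdown line; 0% = DMSO-treated cells and -100% = media-only wells without cells; nearly all actives have a fitted effect of over 55% in size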
#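 HT-1080-NT; 750 cells/well; 5% FBS RPMI; 48 h compound, 37 degrees C; CellTiter-Glo luminescence; curve fitting and curve-class assignment.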
# TDP1 cell noCPT: qHTS for Inhibitors of human tyrosyl-DNA phosphodiesterase 1 (TDP1): qHTS in cells in absence of CPT | 15% of 420,000 active | DT40 Tdp1-/- hTDP1 cells, no CPT, ATP luminescence, 48 h | Potency, µM (titrated, usually from 46.2 µM), without a hit: at the top dose activity change, negative = growth inhibition, usual class: inhibitors; also: nearly all actives have a fitted effect of over 55% in size
#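 Readout: luminescence from CellTiter-Glo after 30 min in the dark at RT. Cells: DT40 Tdp1-/- with stable hTDP1, 400/well. Exposure: compounds alone, ≥48 hr, 37 °C.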
# HT1080 IDH1KD tx: toxicity to HT-1080 IDH1 knockdown cells (counter line). HT-1080 IDH1 knockdown viability, ATP luminescence, 48 h. Potency, µM (series often up to 46.1 µM), inactives show top-dose activity, negative = toxicity, most hits filed as cytotoxic. 2% of 360,000 active;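 also: 0% = DMSO wells and -100% = cell-free medium wells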
#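 After a 2 h attachment period, IDH1KD HT-1080 cells took pin-transferred compound for 48 h at 37 °C; ATP-based luminescence after 10 min room-temperature reagent incubation reported viability.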
# KB-V1 cytotox: kills drug-selected multidrug resistant KB-V1 cells | KB-V1 MDR cells viability, CellTiter-Glo, 72 h | Potency, µM (series often up to 46.1 µM), hits mostly cytotoxic | 3.4% of 400,000 active; also: nearly all actives have a fitted effect of over 60% in size
#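 Compound-treated KB-V1 multidrug-resistant cells, 72 h, 37 degrees C; viability by CellTiter-Glo. Fitted qHTS curves give the values.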
# DT40 TDP1 CPT: growth inhibition of DT40 Tdp1-/-;hTDP1 cells with camptothecin (screen for TDP1 inhibitors); Potency, µM (highest dose often 46.2 µM), inactives show at the highest dose activity change, negative = growth inhibition, usual class: inhibitors; 12% of 420,000 active; chicken DT40 Tdp1-/-;hTDP1 cells + 20 nM CPT, ATP luminescence, 48 h; also: nearly all actives have a fitted effect of over 55% in size
#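 Cell growth measured by CellTiter-Glo luminescence after a minimum 48 h, 37 C compound exposure with 20 nM CPT in Tdp1-knockout DT40 cells stably expressing hTDP1, seeded 400/well; qHTS titration format.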
# KB-3-1 cytotox: KB-3-1 parental cell cytotoxicity. KB-3-1 viability, CellTiter-Glo ATP luminescence, 72 h. 1.4% of 400,000 active. Potency, µM (titrated, usually from 46.1 µM), usual class: cytotoxic. AID 1347075; also: nearly all actives have a fitted effect of over 60% in size
#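 Cytotoxicity measured as CellTiter-Glo luminescence after 72 h at 37 C. Compound titrations were pinned onto drug-naive KB-3-1 parental adenocarcinoma cells grown in DMEM with 10% FBS, and normalized data fitted to concentration-response curves.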
# The depositor's hits bear a star; i = inactive; ? = inconclusive; · = no result given; ! = a repeat was not active; [ ] = remark or other dose. A selection: hits, their analogues and other compounds. The true share with any hit is near 19%. Calls follow the shape of the dose curve; as a rule, active = well fitted curve in the direction sought with a large enough effect; inconclusive = small, poorly fitted or top-dose-only effect, or another doubt; inactive = no such curve, though single readings can be large; an effect the other way counts as inactive or inconclusive. Unless noted, % is scaled to controls: 0 for no effect and ±100 for the full control effect; potency is read from the fitted curve at half-maximal effect.
SMILES,HT1080-NT tox,TDP1 cell noCPT,HT1080 IDH1KD tx,KB-V1 cytotox,DT40 TDP1 CPT,KB-3-1 cytotox
Nc1c(C(=O)Nc2ccc(Cl)c(C(F)(F)F)c2)sc2nc3c(cc12)N1CCC3CC1,·,13µM*,·,·,13µM*,·
CC1=C(N2CC2)C(=O)C(CO)=C(N2CC2)C1=O,?,0.0291µM*,0.0058µM*,0.259µM*,0.0259µM*,0.461µM*
O=C(CN1CCN(c2nc(-c3ccc(F)cc3)cs2)CC1)NCc1ccc2c(c1)OCO2,?,?,?,?,?,i
COc1cccc(CNCCc2c[nH]c3ccccc23)c1,-9.3%,?,-4.4%,i,?,i
CC[C@@H]([C@H](C)O)n1ncn(-c2ccc(N3CCN(c4ccc(OC[C@@H]5CO[C@@](Cn6cncn6)(c6ccc(F)cc6F)C5)cc4)CC3)cc2)c1=O,·,?,·,·,-6.7%,·
C#CC[N+]1(C)C2CCC1CC(O)C2 (stereo not given),-10.1%,4.9%,-0.2%,i,?,i
CC[C@]1(C2=NCCN2)Cc2ccccc2O1,·,-19.6%,·,·,4.8%,·
c1ccc2sc(C3(NCC4CC4)CCCCC3)cc2c1,·,13µM*,·,·,16.4µM*,·
COc1cc2nc(CN3CC=C(c4ccccc4)CC3)[nH]c(=O)c2cc1OC,1.4%,18.4µM*,1.1%,?,?,7.31µM*
CCCCN(C)C(=O)c1oc2ccc(S(=O)(=O)N3CCCCCC3)cc2c1C,?,?,?,2.59µM*,18.4µM*,i
COc1cc2c(cc1OC)[C@@H]1C(=O)c3ccc4oc(C(C)C)cc4c3OC1CO2 (stereo not given in full),·,0.291µM*,·,·,0.651µM*,·
C[C@]12CC[C@H](O)CC1=CC[C@@H]1[C@@H]2CC[C@]2(C)C(=O)CC[C@@H]12,11.7%,?,-2.2%,?,?,i
O=C(N/N=C/c1c(O)n(Cc2ccc(F)cc2)c(=O)[nH]c1=O)c1ccccc1O,?,?,?,i,13µM*,i
COc1ccc(CN2Cc3cc(-c4ccc(OC)cc4)ccc3-n3nncc3C2)cc1,?,18.4µM*,?,i,20.6µM*,i
c1ccc(C2(N3CCCCC3)CCCCC2)cc1,8.4%,-17.9%,-4.3%,i,2.9%,i
CCOC(=O)c1ccc(N2C(=O)c3n[nH]c(-c4cccs4)c3C2c2ccc(Cl)cc2Cl)cc1 (stereo not given),·,18.4µM*,·,?,?,?
C[C@@]12CCC3C(CCC4=CC(=O)CC[C@]43C)C1CCC2O (stereo not given in full),·,16.4µM*,·,·,?,·
CCNc1nc(NC(C)C)nc(NS(=O)(=O)c2ccc(Cl)cc2)n1,-8.1%,?,-5.7%,i,?,i
COc1ccc(-c2ccc3c(c2)CNCc2cnnn2-3)cc1,?,-23.6%,7.5%,i,-19.9%,i
COC(=O)C1=C(c2ccc(-c3ccccc3)c(F)c2)C[C@@H]2CC[C@H]1N2C(=O)NCCc1ccccc1,-27.0%,16.4µM*,?,?,?,?
CC(=O)[O][Hg][c]1ccccc1,·,0.164µM*,·,·,0.164µM*,·
CC(N)Cc1ccc2c(c1)OCO2 (stereo not given),·,-10.2%,·,·,-12.6%,·
CC(C)C[C@H](NC(=O)[C@H](Cc1ccccc1)NC(=O)CNC(=O)[C@H](C)NC(=O)[C@@H](N)Cc1ccc(O)cc1)C(=O)O,·,-11.5%[4.12 µM],·,·,2.4%[4.12 µM],·
C[C@H]1O[C@H](O[C@H]2[C@H](O)[C@@H](O)[C@@H](O)[C@H](O)[C@@H]2O)[C@@H](N)C[C@@H]1NC(=N)C(=O)O,·,-16.9%,·,·,-8.3%,·
CC(=O)Nc1ccc(OC(=O)N(C)c2ccccc2)cc1,13.0%,-3.9%,11.5%,i,11.1%,i
SMILES,HT1080-NT tox,TDP1 cell noCPT,HT1080 IDH1KD tx,KB-V1 cytotox,DT40 TDP1 CPT,KB-3-1 cytotox
C[C@H]1COC(=O)[C@@H](Cc2ccc(F)cc2)CC/C=C/C[C@H](CC(=O)N(CCO)Cc2ccccc2)C(=O)N1,-1.2%,16.4µM*,-4.2%,i,16.4µM*,i
C[N+]1(CC2COC(c3ccco3)O2)CCCCC1 (stereo not given),16.4%,-2.5%,12.2%,i,0.9%,i
CCOC(C[n+]1c(-c2ccccc2)cc(C)cc1-c1ccccc1)OCC,?,0.517µM*,-22.2%,i,1.64µM*,?
O=c1c2ccccc2nc(-c2ccc(-c3ccccc3)cc2)n1-c1ccncc1,0.0%,20.6µM*,-1.2%,i,?,i
Cc1nn(Cc2ccc(Cl)cc2Cl)c(Cl)c1C(=O)O,-0.8%,9.0%,-6.4%,i,-7.2%,i
Cc1ccc(S(=O)(=O)Nc2ccc3ncccc3c2[N+](=O)[O-])cc1,-3.0%,?,-5.5%,20.6µM*,-4.9%,18.4µM*
COC(=O)C1C2c3ccccc3C(c3ccccc32)C1(C)C(=O)OC (stereo not given),-6.1%,-19.0%,-8.5%,i,-3.9%,i
COc1cc2c(cc1C=O)OCO2,16.4%,-1.3%,8.6%,?,2.0%,i
Cc1ccc(C)c(-c2nnc(NC(=O)C3=COCCO3)o2)c1,-18.9%,?,-18.3%,i,-12.9%,i
CC(=O)Nc1ccc(S(=O)(=O)N(C)CCOCc2ccccc2)cc1,-18.3%,18.4µM*,-2.8%[9.24 µM],?,23.1µM*,?
CC(=O)[C@H]1CC[C@H]2[C@@H]3CCC4=CC(=O)CC[C@]4(C)[C@H]3CC[C@]12C,?,18.4µM*,?,5.8µM*!,26.6µM*,13µM*!
CCN(CC)c1nc2ccccc2nc1C(=O)Nc1cccc(C(C)=O)c1,·,?,·,i,?,i
Cc1cc(C(=O)N2CCC3(CC2)OCCO3)no1,16.5%,21.6%,11.1%,i,-3.8%,i
CC(C)CCCC1(C)C=Cc2c(O)c3c(c(CCC(C)C)c2O1)OC12C(CC4CC1C(C)(C)OC2(CCC(C)C(=O)O)C4O)C3=O (stereo not given),·,-7.1%,·,·,-12.8%,·
COC(=O)C1=C(c2ccc(F)cc2OCc2ccccc2)C[C@@H]2CC[C@H]1N2C(=O)NCCN1CCOCC1,1.8%,?,0.3%,i,-16.4%,i
C[C@H]1COC(=O)[C@@H](Cc2ccc(F)cc2)CC/C=C/C[C@@H](CC(=O)N(CCO)Cc2ccccc2)C(=O)N1,-14.3%,23.1µM*,4.1%,?,13µM*,i
